Compound activity as filed in PubChem.
B2AR arrestin ag = beta-arrestin recruitment by human beta2-adrenergic receptor ligands; Potency, µM (titrated, usually from 46.1 µM), usual class: activators; P07550; HTLA Tango cells, beta-arrestin recruitment, luciferase luminescence, 18 h; 44,000 tested, under 10 active;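 note: potency is the fitted concentration of half-maximal effect; 0% = DMSO and full agonism = EC100 isoproterenol or metaproterenol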
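Tango cells expressing recombinant beta2-AR and beta-arrestin were treated with compounds (up to 46 microM titration) in DMEM with 1% FBS for 18 hr at 37 degrees C. Beta-arrestin recruitment drove tTA-dependent luciferase, read by luminescence; curves were fitted and classed.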
GALC G270D act = enhancers of human galactocerebrosidase G270D mutant activity in cells; 145M-Twi-hGALC-G270D cells, HMU-beta-Gal fluorescence, 48 h; Potency, µM (top dose mostly 57.5 µM), most hits filed as activators; 45,000 tested, 0.1% active; note: potency is the fitted concentration of half-maximal effect; 0% is about no effect; nearly all actives have a fitted effect of over 65% in size
Target sequence (P54803 whole entry G286D): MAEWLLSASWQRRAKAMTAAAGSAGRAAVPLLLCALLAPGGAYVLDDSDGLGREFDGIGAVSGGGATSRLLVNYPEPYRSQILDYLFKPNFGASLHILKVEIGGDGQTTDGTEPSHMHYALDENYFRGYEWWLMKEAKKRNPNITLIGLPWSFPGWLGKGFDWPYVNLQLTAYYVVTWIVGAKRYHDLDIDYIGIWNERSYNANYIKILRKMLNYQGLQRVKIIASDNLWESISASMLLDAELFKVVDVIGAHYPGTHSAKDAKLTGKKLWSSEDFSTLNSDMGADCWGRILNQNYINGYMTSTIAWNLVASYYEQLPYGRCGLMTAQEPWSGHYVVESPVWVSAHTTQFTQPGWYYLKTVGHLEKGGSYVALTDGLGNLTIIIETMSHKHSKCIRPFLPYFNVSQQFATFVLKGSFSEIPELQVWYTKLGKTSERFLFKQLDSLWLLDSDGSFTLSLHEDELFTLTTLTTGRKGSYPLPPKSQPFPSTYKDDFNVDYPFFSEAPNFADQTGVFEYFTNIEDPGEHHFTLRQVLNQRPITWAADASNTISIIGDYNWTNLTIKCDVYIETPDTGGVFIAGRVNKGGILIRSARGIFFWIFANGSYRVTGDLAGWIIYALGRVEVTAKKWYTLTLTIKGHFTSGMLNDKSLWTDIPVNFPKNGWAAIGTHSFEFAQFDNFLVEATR
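qHTS, 1536-well; 145M-Twi-hGALC-G270D cells (WT line also made) in DMEM/F12 + 10% FBS; compound incubation on live cells; HMU-β-gal 0.1 mM final, pH 5.2, NaTC; carbonate stop; fluorescence increase = enhanced residual activity.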
FH mod = Identification of activators of human fumarate hydratase by quantitative high-throughput screening. 54,000 tested, 0.22% active. FH coupled MDH/diaphorase resazurin fluorescence, 15 min. Potency, µM (doses to about 79.9 µM), without a hit: top-dose activity change, negative = inhibition, usual class: inhibitors; note: potency is the fitted concentration of half-maximal effect; % is set by controls: 0 for no effect and ±100 for the full control effect; the screen sought activators but most active calls are inhibition curves; nearly all actives have a fitted effect of over 45% in size
DRV1 agonist = activates human resolvin D1 receptor GPR32; O75388; CHO-K1 GPR32 beta-arrestin PathHunter luminescence, 90 min; zero percent set by DMSO-only wells; activation, % at 76.9 µM; 48,000 tested, 2.5% active; AID 1346428;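 active = activation of at least 60% and not above a set upper limit, about 1 call in 100 departs from these limits; inconclusive = activation of 40% to 60%, or above that upper limit; inactive = activation under 40%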; note: 0% is about no effect
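Engineered CHO-K1 line co-expressing GPR32-ProLink and EA-beta-arrestin. Compound treatment lasted 90 min at 37 °C. Luminescence was recorded after 1 h with substrate at ambient temperature, relative to DMSO basal wells.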
Starred values were filed as active, the others as inactive; i = inactive; ? = inconclusive; . = not tested or not shown; [ ] = another dose, or the depositor's remark. Most compounds without a hit are left out; they make up all but 2.8% or so of the library. Unless noted, calls come from the whole dose curve; as a rule, active = well fitted curve in the direction sought with a large enough effect; inconclusive = small, poorly fitted or top-dose-only effect, or another doubt; inactive = no such curve, though single readings can be large; an effect the other way counts as inactive or inconclusive.

SMILES | B2AR arrestin ag | GALC G270D act | FH mod | DRV1 agonist
Cc1nc2cccnc2n1C1CCN(C(=O)Nc2ccc(Cl)cc2)CC1 | i | i | -9.3% | 87.7*
COc1ccc(C(=O)C2CCN(CC(=O)N(Cc3nc4c(c(=O)[nH]3)COCC4)CC3CC3)CC2)cc1 | . | . | -3.0% | .
COc1ccccc1-c1nc(CNC(=O)Nc2ccccc2)c(C)o1 | i | i | -3.5% | 23.0
CCC(C)C1NC(=O)C2CCCN2C(=O)C(NC(C)=O)C(C)OC(=O)C(Cc2ccc(OC)cc2)N(C)C(=O)C2CCCN2C(=O)C(C(C)C)NC1=O (stereo not drawn) | . | . | 0.3%[20.6 µM] | .
COc1ccc(NC(=O)CC2Nc3cccc4cccc(c34)NC2=O)cc1 (stereo not drawn) | i | i | -16.2% | 28.7
C#C[C@]1(O)CC[C@H]2[C@@H]3[C@H](C)CC4=C(CCC(=O)C4)[C@H]3CC[C@@]21C | . | i | -1.4%[53.3 µM] | 98.6*
CCOc1nc2cccc(C(=O)O)c2n1Cc1ccc(-c2ccccc2-c2noc(=O)[nH]2)cc1 | . | . | 2.4% | .
C=C1C(=O)O[C@@H]2C[C@@]3(C)CCC[C@H](C)C3=C[C@H]12 | . | . | 5.5% | .
COc1cccc(CNC(=O)Cn2c(=O)oc3cc(S(=O)(=O)N4CCCCCC4)ccc32)c1 | i | i | -6.2% | 75.9*
CCC(Oc1ccccc1)C(=O)N1CCN(Cc2cc(=O)n3nc(-c4cccc(C)c4)sc3n2)CC1 (stereo not drawn) | i | i | 0.7% | 60.7*
O=C(Cn1c(=O)nc(-c2ccccc2)c2cc(Cl)ccc21)NCCc1ccccc1 | i | i | -7.3% | -9.5
Cc1ccc2c(CNCCc3ccccc3)c(C(=O)O)n(Cc3ccccc3C)c2c1 | i | i | -21.0% | 65.5*
COc1cc(CNc2ccc3[nH]c(=O)[nH]c3c2)cc(Cl)c1OCc1ccc(F)cc1 | i | i | 35.5µM* | -1.6
CCOc1ccc(NC(=O)c2nc(S(=O)(=O)Cc3ccccc3F)ncc2Cl)cc1 | i | i | -4.6% | -25.3
CC1=CC2C(CC1OC1OC(CO)C(O)C(O)C1O)C(C)CC(=O)C2C(C)C (stereo not drawn) | . | . | -9.5%[53.3 µM] | .
COc1ccccc1CCNC(=O)C(=O)NCC(c1ccco1)S(=O)(=O)c1ccc(C)cc1 (stereo not drawn) | i | 7.94µM* | -25.4% | -19.7
CCN(CC)S(=O)(=O)c1ccc2c(c1)N(CC(=O)NCCCN1CCN(c3cc(Cl)ccc3C)CC1)C(=O)CO2 | i | i | -10.7% | 77.6*
Nc1c(C(=O)NCc2ccc3c(c2)OCO3)nnn1CC(=O)Nc1ccc(Br)cc1 | i | i | -3.0% | 61.5*
O=C(COc1ccc(F)cc1)NC1CC(=O)N(c2ccc3c(c2)OCCO3)C1 (stereo not drawn) | i | i | -0.4% | 115.5*
COc1cc(-c2noc(C3CC(=O)N(c4cc(C)ccc4C)C3)n2)cc(OC)c1OC (stereo not drawn) | i | i | ? | 75.8*
COc1ccc(OCC(=O)Nc2cc(-c3ccccc3F)nn2-c2ccccc2)cc1 | i | i | -6.3% | 90.7*
CCc1ccccc1Nc1ncnc2c1cnn2-c1ccc(Cl)cc1 | i | i | -10.9% | 73.1*
CCC(=O)Nc1ccc2nc(SCc3ccc(C)cc3)sc2c1 | i | i | -4.8% | 86.3*
CCn1c(=O)cc(OCC(=O)Nc2ccccc2Cl)c2ccccc21 | i | ? | -11.6% | -16.7
O=C(NC1CCCC1)c1cc(Nc2cccc(C(F)(F)F)c2)nc2ccccc12 | i | i | -7.6% | 96.3*
SMILES | B2AR arrestin ag | GALC G270D act | FH mod | DRV1 agonist
O=c1oc2c(CN3CCOCC3)c(O)ccc2cc1-c1ccccc1 | i | 25.1µM* | -10.4% | -36.5
Cc1cc(C)cc(NS(=O)(=O)c2ccc3[nH]cc(C(=O)NCCc4ccccc4)c(=O)c3c2)c1 | i | i | -6.9% | 78.8*
CNC(=O)c1cc(Oc2ccc(NC(=O)Nc3ccc(Cl)c(C(F)(F)F)c3)cc2)ccn1 | . | i | -19.1% | 92.0*
CC(=O)OC1C(O)CC2(C)C(CCC(C)C23Cc2c(O)cc(CO)c(C=O)c2O3)C1(C)C (stereo not drawn) | . | . | -0.5%[53.3 µM] | .
Cc1ccccc1-c1nc(CS(=O)(=O)CC(=O)NCCCc2ccccc2)c(C)o1 | i | i | -28.8% | 79.9*
Nc1ccc(O)c(C(=O)O)c1 | . | i | ? | -27.8
CC(C)(F)CC(NC(c1ccc(-c2ccc(S(C)(=O)=O)cc2)cc1)C(F)(F)F)C(=O)NC1(C#N)CC1 (stereo not drawn) | . | . | -7.9% | .
C=C1CCC2(OC1)OC1CC3C4CC=C5CC(O)CC(O[C@@H]6OC[C@@H](O)[C@H](O)[C@H]6O)C5(C)C4CCC3(C)C1(O)C2C (stereo partly drawn) | . | . | 18.2%[20.6 µM] | .
